Results reported in PubChem BioAssay AID1851 (National Center for Advancing Translational Sciences (NCATS), 2009).
Values joined by “and” are separate entries in the source; they are usually repeats but may differ in a detail not shown here. Equal values may be shown once. Out of some 16,000 compounds screened, about 2,600 (16%) were called active. Another 20% or so got no clear call; they are omitted. Calls follow the shape of the dose curve; as a rule, active = well fitted curve in the direction sought with a large enough effect; inconclusive = small, poorly fitted or top-dose-only effect, or effect the other way; inactive = no such curve, though single readings can be large or run the other way. Only a sample is shown. Some structures have more than one record in an assay (separate samples or runs), and their calls can disagree.

Each compound was assayed against Cytochrome P450 2D6 (Homo sapiens) (UniProt P10635) (assay: Cytochrome panel assay with activity outcomes). Conditions: recombinant CYP, pro-luciferin dealkylation, luminescence, p450-cyp2d6; series mostly up to 57.1 µM; activity, negative = inhibition: at the top concentration.
Chain of Cytochrome P450 2D6 (Homo sapiens) (P10635 whole entry, looked up): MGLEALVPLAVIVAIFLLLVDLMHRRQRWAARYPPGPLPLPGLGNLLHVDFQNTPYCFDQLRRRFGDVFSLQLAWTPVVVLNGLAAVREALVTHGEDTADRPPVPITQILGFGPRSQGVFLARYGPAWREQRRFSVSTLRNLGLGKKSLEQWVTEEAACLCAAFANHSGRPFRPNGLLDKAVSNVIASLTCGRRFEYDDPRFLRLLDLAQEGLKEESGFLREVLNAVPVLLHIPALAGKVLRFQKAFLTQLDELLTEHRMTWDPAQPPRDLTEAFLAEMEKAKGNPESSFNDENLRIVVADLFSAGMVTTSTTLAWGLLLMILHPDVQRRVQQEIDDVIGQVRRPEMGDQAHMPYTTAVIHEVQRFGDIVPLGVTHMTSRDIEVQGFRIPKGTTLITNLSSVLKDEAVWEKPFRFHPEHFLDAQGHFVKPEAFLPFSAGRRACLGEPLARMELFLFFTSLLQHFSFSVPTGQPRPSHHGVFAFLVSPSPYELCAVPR
% is scaled to controls: 0 for no effect and ±100 for the full control effect.

Compound	activity, negative = inhibition	AC50
COCCCNC(=O)/C=C/c1ccc(Cl)cc1	-4.47% (inactive)	–
COc1ccc(S(=O)(=O)N2CCc3ccccc3C2)cc1OC	26.5% (inactive)	–
CC(=O)N[C@H](Cc1ccc(O)cc1)C(=O)O	-3.43% [at 11.4 µM] (inactive)	–
CC(NC(=O)CN1CCCC1)C12CC3CC(CC(C3)C1)C2 (centres undefined)	-17.4% (inactive)	–
CN(C(=O)COc1cccc(Br)c1)C1CCS(=O)(=O)C1 (centres undefined)	1.67% (inactive)	–
Cc1ccc(S(=O)(=O)NCc2ccccc2)cc1	0.206% (inactive)	–
Fc1ccc(SCCc2ccncc2)cc1	–	5.01 µM (active)
Cc1ccc(S(=O)(=O)NCCSc2nnnn2C)cc1	2.18% (inactive)	–
COC(=O)[C@@]1(Cc2ccc(F)cc2)[C@H]2c3cc(C(=O)N4CCCC4)n(CCc4c[nH]c5ccccc45)c3C[C@H]2CN1C(=O)c1ccccc1	6.26% (inactive)	–
COC(=O)[C@@H]1CC[C@H](C)[C@@H](c2ccc(C)cc2)N1C(=O)c1ccc(/C=N\OCC[C@@H]2C=C[C@H](OC(C)=O)[C@H](COC(C)=O)O2)cc1	6.79% [at 11.4 µM] (inactive)	–
Cc1nn2c(NCC(C)C)c3c(nc2c1-c1ccccc1)CCC3	-26.8% (inactive)	–
O=C(O)c1c2c(c(O)c3c1CN(C1CCCCC1)CO3)OCN(C1CCCCC1)C2	15.7% [at 11.4 µM] (inactive)	–
COc1ccccc1CNc1ncnc2ccc(-c3cccnc3)cc12	–	5.01 µM (active)
Cc1cc(SCC(=O)c2ccccc2)nc(SCC(=O)c2ccccc2)n1	7.93% (inactive)	–
CC1=NN(c2ccccc2)C(=O)C1	-20.1% (inactive)	–
Cc1ccc(-c2[nH]n3c(=O)c4c(nc3c2C)CCCC4)cc1	–	25.1 µM (active)
Cc1nn2c(C)nc3sc4c(c3c2nc1=O)CC(C)(C)OC4	-14% (inactive)	–
Cn1c(=O)c2c(nc(N3CCN(c4ccccn4)CC3)n2Cc2ccccc2Cl)n(C)c1=O	2.07% (inactive)	–
CCN1CCC[C@H]1CNC(=O)c1c(OC)ccc(Br)c1OC	–	inactive and 200 nM (active)
O=C(NNC(=O)c1ccccc1)C(=O)N1CCCCC1	4.89% (inactive)	–
COc1cc(C(=O)N2CCN(C(=O)c3ccccc3)CC2)cc(OC)c1OC	-0.531% (inactive)	–
COc1ccc(S(=O)(=O)n2ccc(-c3cnc(-c4ccccc4)s3)n2)cc1	-30% (inactive)	–
COc1ccc(/C=N/NC(=O)CCCC(=O)NC2CCCCC2)cc1	16.3% (inactive)	–

Compound	activity, negative = inhibition	AC50
O=C(c1cnccn1)N1CCC[C@@]2(CCN(C(c3ccccc3)c3ccccc3)C2)C1	–	10 µM (active)
CCC(=O)Nc1cc2c(cc1C(=O)c1ccccc1)OCCO2	-0.416% (inactive)	–
O=c1cnc2cnc(N3CCOCC3)nc2n1C1CC1	3.75% (inactive)	–
N#Cc1cccc(-c2nc3cnc(Oc4cccc(Cl)c4)nc3n(C3CC3)c2=O)c1	-3.68% (inactive)	–
N#CCCn1c(=O)c(-c2ccc(Cl)cc2)nc2cnc(N3CCOCC3)nc21	7.8% (inactive)	–
CN1CCN(c2ncc3ncc(=O)n(CCC#N)c3n2)CC1	1.57% (inactive)	–
CN(C)c1ccc(-c2nc(N(C)C)c3ccccc3n2)cc1	–	7.94 µM (active)
CCOC(=O)c1nnn(-c2nonc2N)c1-c1ccccc1	5.69% (inactive)	–
Cn1c(-c2sccc2OCc2ccccc2)n[nH]c1=S	-13.7% (inactive)	–
COc1cccc2c1[C@@H]1CN(CCCCn3c(=O)[nH]c4c(sc5ncc(-c6ccccc6)nc54)c3=O)C[C@H]1CO2	–	31.6 µM (active)
CCOC(=O)c1[nH]c(C)c(C)c1C	-3.5% (inactive)	–
CCC(=O)N[C@@H]1Cc2ccccc2[C@@H](c2ccccc2)C1	-2.56% (inactive)	–
CCOC(=O)N/N=C1/C[C@@H](O)[C@@H](O)[C@@H]2[C@@H]3C(=O)N(c4cccc(Oc5ccccc5)c4)C(=O)[C@H]3CC[C@@H]12	4.14% [at 11.4 µM] (inactive)	–
CCn1c(SCC(=O)c2ccc(OC)cc2)nnc1C1CC1	–	14.1 µM (active)
CCOC(=O)c1cnc(-c2ccccc2)nc1Oc1ccccc1	3.05% (inactive)	–
O=C(O)c1cc(=O)[nH]c(SCc2ccccc2)n1	4.29% [at 11.4 µM] (inactive)	–
COc1ccc(CCN2C(=O)C(Oc3ccccc3C)C2c2ccc3c(c2)OCO3)cc1OC (centres undefined)	–	14.1 µM (active)
CCCCCCCCCCCCCCCCCCc1ccc(C(=O)/C=C\C(=O)O)cc1	2.49% (inactive)	–
CN(C)c1ccc(-c2cc(NCc3ccccc3)ncn2)cc1	-17.2% (inactive)	–
Cc1cnn(-c2cc(N/N=C/c3ccccc3)ncn2)c1	6.87% (inactive)	–
O=C(c1cnccn1)N1CCC2(CC1)CN(c1cccc(-c3ccccc3)c1)C2	-1.37% (inactive)	–
O=C(Nc1cc2ccccc2oc1=O)C1CCCCC1	-12.9% (inactive)	–
CCCCOc1ccc(C(=O)NCc2ccco2)cc1	-28.9% (inactive)	–

Compound	activity, negative = inhibition	AC50
COc1ccccc1NC(=O)[C@H](COCc1ccccc1)NC(=O)OC(C)(C)C	-16.4% (inactive)	–
COc1cccc(-c2cc3nc(-c4ccccc4)cc(N4CCC5(CC4)OCCO5)n3n2)c1	6.39% (inactive)	–
O=C1CCC(c2ccccc2)(c2ccccc2)CC1	9.99% [at 11.4 µM] (inactive)	–
Cc1ccc(-c2csc(N3CCC(NS(=O)(=O)c4ccc5c(c4)OCCO5)CC3)n2)cc1	3.86% (inactive)	–
O=C(O)[C@@H]1[C@@H](C(=O)NCc2ccccn2)[C@@H]2C=C[C@@H]1O2	8.57% [at 11.4 µM] (inactive)	–
CCN(CC(=O)Nc1ccc(N2CCOCC2)cc1)Cc1nc2ccccc2c(=O)[nH]1	17.5% (inactive)	–
CSc1nc(N)nc(SCC(=O)Nc2ccc(Cl)cc2)c1C#N	–	2.24 µM (active)
O=C(c1ccco1)N1CCC2(CCCN(C(c3ccccc3)c3ccccc3)C2)CC1	–	10 µM (active)
c1ccc2sc(NC3=NCN(C4CCCCCC4)CN3)nc2c1	–	1 µM (active)
C[C@@H](c1ccccc1)N1C(=O)[C@@H]2[C@H]3C(=CC[C@H]2C1=O)C(=O)[C@H]1O[C@H]1[C@H]3O	5.61% [at 11.4 µM] (inactive)	–
CC(C)(C)C(=O)NC(=S)NCCc1ccccc1	-7.67% (inactive)	–
S=C(Nc1ccc2cn[nH]c2c1)Nc1ccc2cn[nH]c2c1	–	2 µM (active)
Cn1cccc1C(=O)N1CCC2(CC1)CCN(c1ncccn1)CC2	-13.7% (inactive)	–
O=C(NC1CCN(Cc2ccccc2)CC1)c1ccc(I)cc1	–	12.6 µM (active)
Cc1ccc(-c2ccc(/C=N\NC(=O)c3cc4c(ccc5ccccc54)o3)o2)cc1[N+](=O)[O-]	7.58% (inactive)	–
COc1ccc(/C=N/NC(=O)c2sccc2OCc2ccc(F)cc2)cc1OC	0.295% (inactive)	–
O=C(Nc1cccc2[nH]ncc12)c1ccc(F)cc1	-11.5% (inactive)	–
COc1cccc(NC(=O)CSc2nc3ccccc3cc2Cc2ccccc2)c1	-12.4% (inactive)	–
C/C(=N\NC(=S)Nc1cccc(C)c1)c1ccccc1	-25.1% (inactive)	–
Cc1nnc(N(C)C(=O)c2ccccn2)s1	-0.12% (inactive)	–
COc1ccc(-c2nc3cnc(N4CCNCC4)nc3n(Cc3ccc(F)cc3)c2=O)cc1	-0.475% (inactive)	–
CC[C@@]12CCCN3CCc4c(n(c5ccccc45)C(=O)C1)[C@H]32	–	20 nM (active) and 251 nM (active)
Cc1[nH]n(-c2ccc(S(=O)(=O)O)cc2)c(=O)c1N=Nc1ccccc1	16.9% [at 11.4 µM] (inactive)	–
